Test [1] in a line: qHTS for differential inhibitors of proliferation of Plasmodium falciparum line Dd2 (AID 1882). Note: potency is the fitted concentration of half-maximal effect; nearly all actives have a fitted effect of over 65% in size. The following applies: Potency: Plasmodium falciparum Dd2 proliferation inhibition. In outline:
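SYBR Green I DNA fluorescence read-out, ex 485/em 535 nm. Signals were normalized to 0.29 uM artemisinin and DMSO wells, then corrected using vehicle-only plates flanking each stack. Parasite growth ran 72 h in erythrocytes before lysis.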
(In general: qHTS replaces the single test concentration by a dilution series.)

Test [2] is described as follows: qHTS for differential inhibitors of proliferation of Plasmodium falciparum line W2 (AID 1883).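 Note: potency is the fitted concentration of half-maximal effect; parasites grown with compound for 72 h before lysis and staining.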 The following applies: Potency: Plasmodium falciparum W2 proliferation inhibition.
A short description of test [3]: qHTS for differential inhibitors of proliferation of Plasmodium falciparum line HB3 (AID 1886).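 Note: potency is the fitted concentration of half-maximal effect; parasites grown with compound for 72 h before SYBR Green readout.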 The conditions noted are these: Potency: Plasmodium falciparum HB3 proliferation inhibition.
Test [4] concerns the target ATP-dependent DNA helicase Q1 (Homo sapiens) (UniProt P46063). The test is described as follows: qHTS Validation Assay for Inhibitors of RecQ-Like Dna Helicase 1 (RECQ1) (AID 2353).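 Note: plate controls were DMSO vehicle for no effect and enzyme-free control for full effect.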 An outline of the steps:
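50 nM RECQ1T1 preincubated 15 min with compound in Tris pH 8.0 buffer with MgCl2, DTT, Tween-20 and 2.5 ug/ml poly(dI-dC); started with 200 nM TAMRA/BHQ-2 forked duplex and 2 mM ATP. Unwinding read as fluorescence (525/598 nm), two reads 2 h apart.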

Test [5] is described as follows: Quantitative high throughput screen for delayed death inhibitors of the malarial parasite plastid, 96 hour incubation (AID 488745). Note: potency is the fitted concentration of half-maximal effect; nearly all actives have a fitted effect of over 70% in size. In outline:
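P. falciparum carrying an integrated firefly luciferase reporter, grown in erythrocytes (2% hematocrit, 0.1% parasitemia final) in RPMI 1640/0.5% Albumax, was exposed to compound for 96 h (two generations) at 37 C, 5% CO2. Luminescence decrease indicated growth inhibition.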

A short description of test [6]: Quantitative high throughput screen for delayed death inhibitors of the malarial parasite plastid, 48 hour incubation (AID 488752). Note: potency is the fitted concentration of half-maximal effect; nearly all actives have a fitted effect of over 65% in size. An outline of the steps: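 Erythrocytes infected with P. falciparum carrying an integrated firefly luciferase reporter (2% hematocrit, 0.1% parasitemia final) were exposed to compounds in RPMI 1640/0.5% Albumax for 48 h at 37 C, 5% CO2. Growth inhibition was scored as reduced luminescence.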

Test [7] concerns the target M-phase phosphoprotein 8 (Homo sapiens) (UniProt Q99549). The test can be described thus: qHTS Validation Assay for Inhibitors for MPP8 Chromodomain Interactions with Methylated Histone Tails (AID 488949).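 Note: 50 nM MPP8 with 50 nM peptide preformed then compounds added for 30 min; AlphaScreen signal from MPP8 chromodomain bound to biotinylated H3K9me3 peptide; top concentration of the series differs between compounds; % is set by controls: 0 for no effect and ±100 for the full control effect; nearly all actives have a fitted effect of over 55% in size.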 In outline: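 50 nM MPP8 + 50 nM b-H3K9me3 peptide, PBS pH 7.4/0.01% Tween-20, 30 min RT; + cpd 30 min RT; + AlphaScreen donor/Ni-chelate acceptor beads 10 ug/mL final, 30 min dark; luminescence read.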

The target of test [8] is Thyrotropin receptor (Homo sapiens) (UniProt P16473). The test can be described thus: qHTS Assay for Antagonists of the Thyroid Stimulating Hormone Receptor (AID 488980). Note: 0% is about no effect. In outline:
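Readout is cAMP by HTRF competition between cellular cAMP and cAMP-d2 for a cryptate-labelled antibody. Antagonism was assessed in TSHR-transfected HEK293 cells stimulated with 4 nM TSH (EC80, final) in the presence of RO 20-1724.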

The target in test [9] is Thyrotropin-releasing hormone receptor (Homo sapiens) (UniProt P34981). The test can be described thus: qHTS for Small Molecule Agonists and Allosteric Enhancers of Human TRH Receptor: Validation Screen for Agonists (AID 493127;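 active = calcium activation more than 3 SD above the typical response in the agonist read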;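 note: intracellular calcium rise by fluo-8 fluorescence before TRH EC20 addition; 0% is about no effect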). The following applies: TRH receptor agonist cell assay; at 2 µM; stronger effect = higher value. An outline of the steps:
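TRHR-expressing cells were plated overnight in serum-containing medium, then loaded with fluo-8 calcium dye at room temperature for 30 min–1.5 h. After a 10 s baseline, compound was pin-transferred and calcium fluorescence (ex 480/em 530) read kinetically for agonist response.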

Test [10] addresses Galactokinase (Homo sapiens) (UniProt P51570). The test can be described thus: qHTS Validation Assay for Inhibitors of Human Galactokinase (GALK) (AID 493189). Note: 0% is about no effect. An outline of the steps:
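5 nM GALK / 100 uM galactose / 35 uM ATP, 20 mM HEPES pH8.0, 5 mM MgCl2, 60 mM NaCl, 1 mM DTT, 0.01% BSA (final). RT 1 h; Kinase-Glo Plus luminescence.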

The nature of test [11]: Validation screen for small molecules that induce DNA re-replication in SW480 colon adenocarcinoma cells (AID 504364). Note: 0% is about no effect. An outline of the steps:
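SW480 cells seeded at 250 per well were exposed to compound or DMSO for 48 hr at 37 C, 5% CO2, then stained with Hoechst for 40 min. DNA content per nucleus was imaged (405 nm ex, 500-530 nm em).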

The target in test [12] is DNA dC->dU-editing enzyme APOBEC-3G (Homo sapiens) (UniProt Q9HC16). The test is described as follows: qHTS for inhibitors of Vif-A3G interactions: Validation (AID 588379). Note: 0% is about no effect. In outline: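 HeLa cells stably expressing Vif and A3G-eYFP, 700 cells/well, incubated overnight at 37 deg C, then exposed to compound overnight at 37 deg C. Inhibition of Vif-mediated degradation read as increased yellow fluorescence (Ex 488/Em 500-530) by laser-scanning cytometry.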

For test [13], the target named is Voltage-gated inwardly rectifying potassium channel KCNH2 (Homo sapiens) (UniProt Q12809). The test is described as follows: qHTS Assay for Small Molecule Inhibitors of the Human hERG Channel Activity (AID 588834).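 Note: top concentration of the series differs between compounds; % is set by controls: 0 for no effect and ±100 for the full control effect; lower thallium flux fluorescence means stronger hERG block; nearly all actives have a fitted effect of over 50% in size.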 In outline: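 hERG-BacMam U2OS, 2000 cells/well; 0.7X FluxOR loading 1 hr RT dark; cpd ~10 min 37 °C; stim buffer; FDSS fluorescence 2 min @ 1 s; AC50 Hill fit.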

Test [14] can be described thus: qHTS profiling for inhibitors of Plasmodium falciparum (3D7) proliferation (AID 743322).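 Note: infected erythrocytes exposed to compound for 72 h before lysis; 100% = DMSO vehicle wells and 0% = 0.29 µM artemisinin.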 The conditions noted are these: P. falciparum 3D7 proliferation; at 28.7 µM (top of the series). In outline:
(§1)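 Erythrocytes infected with P. falciparum (0.3% parasitemia, 2.5% hematocrit) incubated with compounds 72 h at 37 C, 5% CO2. Lysis with saponin/Triton buffer containing SYBR Green I, overnight at room temperature in the dark; DNA fluorescence (485/535 nm) normalised to 0.29 uM artemisinin and DMSO.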

The nature of test [15]: qHTS profiling for inhibitors of Plasmodium falciparum (DD2) proliferation (AID 743323; call rule not given here). The conditions noted are these: lower = more inhibition; at 28.7 µM (top of the series). In outline:
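Parasite DNA quantified by SYBR Green fluorescence (ex 485, em 535 nm) after saponin/Triton lysis and overnight dark incubation. Cultures: 0.3% parasitemia, 2.5% hematocrit, 72 h, 37 C; data scaled between DMSO and 0.29 uM artemisinin.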

Test [16] can be described thus: qHTS profiling for inhibitors of Plasmodium falciparum (HB3) proliferation (AID 743324).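 Note: 100% = DMSO vehicle wells and 0% = artemisinin-treated control wells.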 The conditions noted are these: Plasmodium falciparum HB3 blood-stage proliferation; at 28.7 µM (top of the series). An outline of the steps: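 P. falciparum HB3 grown in erythrocytes (0.3% parasitemia, 2.5% hematocrit final) with compound for 72 h at 37 C, 5% CO2. Parasite DNA detected by SYBR Green after saponin/triton lysis overnight; normalized to 0.29 uM artemisinin and DMSO.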

The nature of test [17]: qHTS profiling of the MIPE4 collection as inhibitors of Plasmodium falciparum (3D7) proliferation (AID 743344; call rule not given here;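 note: scaled between DMSO vehicle wells and 0.29 µM artemisinin as full inhibition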). The conditions noted are these: P. falciparum 3D7 in erythrocytes, SYBR Green DNA fluorescence, 72 h; at 28.5 µM (top of the series). An outline of the steps: as §1
The nature of test [18]: qHTS profiling of the MIPE4 collection as inhibitors of Plasmodium falciparum (DD2) proliferation (AID 743345; call rule not given here). The following applies: P. falciparum Dd2 in erythrocytes, SYBR Green DNA, 72 h; at 28.5 µM (top of the series). An outline of the steps:
as §1

Test [19] in a line: qHTS profiling of the MIPE4 collection as inhibitors of Plasmodium falciparum (DD2) proliferation (Rep 2) (AID 743346; call rule not given here). The conditions noted are these: P. falciparum Dd2 in erythrocytes, SYBR Green DNA, 72 h; at 28.5 µM (top of the series). An outline of the steps: as §1
A short description of test [20]: qHTS profiling of the MIPE4 collection as inhibitors of Plasmodium falciparum (HB3) proliferation (AID 743347; call rule not given here;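 note: plate controls were DMSO vehicle wells for no effect and artemisinin wells for full effect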). The following applies: P. falciparum HB3 in erythrocytes, SYBR Green DNA, 72 h; at 28.5 µM (top of the series). An outline of the steps: as §1
In test [21] the test system is Zika virus NS2B-NS3 protease. The test is described as follows: Primary screen GU AMC qHTS for Zika virus inhibitors (AID 1347154).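 Note: 0% = no-inhibitor control and -100% = no-enzyme control; nearly all actives have a fitted effect of over 70% in size.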 In outline:
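Unlinked Zika NS2B hydrophilic domain/NS3 protease domain noncovalent complex (25 nM final) in 10 mM Tris-HCl pH 8.0, 0.01% Tween 20, with AMC peptide substrate. Fluorescence (ex 340, em 450 nm) change over 15 min, room temperature; percent inhibition fitted to 4-parameter Hill equation.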

Test [22] can be described thus: Primary qHTS for small molecule stabilizers of the endoplasmic reticulum resident proteome: Secreted ER Calcium Modulated Protein (SERCaMP) assay (AID 1508630). Note: % is set by controls: 0 for no effect and ±100 for the full control effect. In outline:
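GLuc-SERCaMP-expressing SH-SY5Y cells, pretreated 16 h with compound, are challenged with thapsigargin to empty ER calcium stores; after 4 h, coelenterazine is added directly to the medium and luminescence is imaged.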

SMILES strings stand for the structures. Records with an inconclusive call do not appear. Active and inactive are the calls of the source. Unless noted, calls come from the whole dose curve; as a rule, active = well fitted curve in the direction sought with a large enough effect; inconclusive = small, poorly fitted or top-dose-only effect, or another doubt; inactive = no such curve, though single readings can be large; an effect the other way counts as inactive or inconclusive.

Chain of DNA dC->dU-editing enzyme APOBEC-3G (Homo sapiens) (Q9HC16 whole entry, looked up): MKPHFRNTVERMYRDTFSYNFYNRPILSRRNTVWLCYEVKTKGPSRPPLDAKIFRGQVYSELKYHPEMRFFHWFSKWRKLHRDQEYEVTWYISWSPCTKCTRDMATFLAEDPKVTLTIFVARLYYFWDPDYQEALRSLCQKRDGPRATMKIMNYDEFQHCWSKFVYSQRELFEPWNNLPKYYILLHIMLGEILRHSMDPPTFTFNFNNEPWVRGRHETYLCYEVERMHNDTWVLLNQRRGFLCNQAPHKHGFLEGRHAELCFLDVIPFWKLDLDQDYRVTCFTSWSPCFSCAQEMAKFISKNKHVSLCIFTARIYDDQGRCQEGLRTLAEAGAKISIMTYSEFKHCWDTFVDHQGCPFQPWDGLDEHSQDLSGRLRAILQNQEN
Chain of Voltage-gated inwardly rectifying potassium channel KCNH2 (Homo sapiens) (Q12809 whole entry, looked up): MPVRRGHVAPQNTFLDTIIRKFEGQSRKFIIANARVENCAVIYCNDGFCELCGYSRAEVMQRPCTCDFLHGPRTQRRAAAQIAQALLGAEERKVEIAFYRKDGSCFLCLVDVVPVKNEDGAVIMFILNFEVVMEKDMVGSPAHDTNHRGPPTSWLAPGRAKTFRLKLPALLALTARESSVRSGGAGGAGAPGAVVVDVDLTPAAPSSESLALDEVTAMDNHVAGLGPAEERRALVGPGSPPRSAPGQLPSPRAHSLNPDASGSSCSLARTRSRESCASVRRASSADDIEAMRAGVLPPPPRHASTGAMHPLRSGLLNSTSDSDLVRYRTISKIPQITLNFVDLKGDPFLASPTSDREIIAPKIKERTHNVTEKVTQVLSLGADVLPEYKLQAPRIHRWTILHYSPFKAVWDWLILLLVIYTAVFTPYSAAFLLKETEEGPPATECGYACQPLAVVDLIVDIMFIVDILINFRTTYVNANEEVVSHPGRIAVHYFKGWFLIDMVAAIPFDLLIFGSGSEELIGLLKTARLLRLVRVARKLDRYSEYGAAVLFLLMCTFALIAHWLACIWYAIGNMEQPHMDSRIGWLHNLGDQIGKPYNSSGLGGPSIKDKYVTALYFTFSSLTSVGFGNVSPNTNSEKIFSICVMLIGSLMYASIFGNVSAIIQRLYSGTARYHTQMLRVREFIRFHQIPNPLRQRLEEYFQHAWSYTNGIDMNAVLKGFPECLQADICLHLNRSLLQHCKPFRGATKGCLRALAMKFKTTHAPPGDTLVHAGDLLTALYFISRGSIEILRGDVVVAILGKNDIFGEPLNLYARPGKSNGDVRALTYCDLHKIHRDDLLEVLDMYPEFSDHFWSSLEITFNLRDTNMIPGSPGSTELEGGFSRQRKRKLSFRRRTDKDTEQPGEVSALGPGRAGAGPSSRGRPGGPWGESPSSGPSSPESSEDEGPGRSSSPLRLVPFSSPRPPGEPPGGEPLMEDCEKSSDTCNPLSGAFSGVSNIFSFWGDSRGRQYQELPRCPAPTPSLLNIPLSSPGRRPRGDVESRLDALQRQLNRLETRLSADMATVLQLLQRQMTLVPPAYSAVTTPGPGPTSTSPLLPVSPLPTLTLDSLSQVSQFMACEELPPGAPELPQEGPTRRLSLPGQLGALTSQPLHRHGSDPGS
Chain of ATP-dependent DNA helicase Q1 (Homo sapiens) (P46063 whole entry, looked up): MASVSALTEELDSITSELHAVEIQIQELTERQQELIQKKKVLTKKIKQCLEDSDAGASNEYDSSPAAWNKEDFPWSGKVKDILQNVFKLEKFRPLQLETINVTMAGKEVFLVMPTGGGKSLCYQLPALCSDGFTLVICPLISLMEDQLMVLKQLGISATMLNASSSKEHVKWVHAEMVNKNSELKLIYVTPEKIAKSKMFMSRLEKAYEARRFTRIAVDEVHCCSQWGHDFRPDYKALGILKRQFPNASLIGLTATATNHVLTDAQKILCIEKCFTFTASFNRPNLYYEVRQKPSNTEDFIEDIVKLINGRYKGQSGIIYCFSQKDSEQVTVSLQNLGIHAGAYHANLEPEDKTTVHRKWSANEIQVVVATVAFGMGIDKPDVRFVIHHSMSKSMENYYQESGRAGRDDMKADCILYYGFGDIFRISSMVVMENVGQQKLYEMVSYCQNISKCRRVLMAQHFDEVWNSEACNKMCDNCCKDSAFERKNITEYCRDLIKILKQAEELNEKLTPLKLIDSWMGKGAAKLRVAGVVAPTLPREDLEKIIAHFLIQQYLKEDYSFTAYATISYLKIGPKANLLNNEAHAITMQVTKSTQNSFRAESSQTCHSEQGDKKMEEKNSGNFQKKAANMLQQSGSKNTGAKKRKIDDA
Chain of Galactokinase (Homo sapiens) (P51570 whole entry, looked up): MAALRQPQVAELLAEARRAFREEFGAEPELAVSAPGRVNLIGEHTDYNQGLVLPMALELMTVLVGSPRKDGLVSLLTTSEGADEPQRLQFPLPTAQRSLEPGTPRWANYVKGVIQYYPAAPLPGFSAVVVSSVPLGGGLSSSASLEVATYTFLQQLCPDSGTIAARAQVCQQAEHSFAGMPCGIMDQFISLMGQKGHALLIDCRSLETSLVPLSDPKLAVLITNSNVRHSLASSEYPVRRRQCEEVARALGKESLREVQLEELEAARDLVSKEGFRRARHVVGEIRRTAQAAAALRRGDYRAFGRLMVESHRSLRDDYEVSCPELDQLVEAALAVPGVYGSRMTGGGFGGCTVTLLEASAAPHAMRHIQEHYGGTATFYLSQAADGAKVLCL
Chain of Thyrotropin receptor (Homo sapiens) (P16473 whole entry, looked up): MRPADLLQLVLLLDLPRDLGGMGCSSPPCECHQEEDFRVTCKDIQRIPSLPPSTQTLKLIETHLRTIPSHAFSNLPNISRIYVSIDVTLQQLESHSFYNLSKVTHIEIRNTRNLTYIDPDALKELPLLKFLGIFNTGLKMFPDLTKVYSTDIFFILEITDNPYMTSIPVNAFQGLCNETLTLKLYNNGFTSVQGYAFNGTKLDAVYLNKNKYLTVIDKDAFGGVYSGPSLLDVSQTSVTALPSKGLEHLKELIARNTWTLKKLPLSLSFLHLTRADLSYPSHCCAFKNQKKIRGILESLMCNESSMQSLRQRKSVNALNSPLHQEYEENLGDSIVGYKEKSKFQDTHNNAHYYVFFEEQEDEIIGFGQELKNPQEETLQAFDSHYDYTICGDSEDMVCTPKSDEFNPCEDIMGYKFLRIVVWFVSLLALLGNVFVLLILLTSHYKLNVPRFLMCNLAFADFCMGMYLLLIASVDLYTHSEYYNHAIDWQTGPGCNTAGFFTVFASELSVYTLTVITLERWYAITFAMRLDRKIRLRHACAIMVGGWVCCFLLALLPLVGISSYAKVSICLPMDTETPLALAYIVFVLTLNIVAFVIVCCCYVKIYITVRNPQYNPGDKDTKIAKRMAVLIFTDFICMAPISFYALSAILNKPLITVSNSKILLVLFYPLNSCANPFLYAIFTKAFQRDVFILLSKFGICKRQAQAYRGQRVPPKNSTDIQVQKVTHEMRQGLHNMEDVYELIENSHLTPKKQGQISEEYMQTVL
Chain of Thyrotropin-releasing hormone receptor (Homo sapiens) (P34981 whole entry, looked up): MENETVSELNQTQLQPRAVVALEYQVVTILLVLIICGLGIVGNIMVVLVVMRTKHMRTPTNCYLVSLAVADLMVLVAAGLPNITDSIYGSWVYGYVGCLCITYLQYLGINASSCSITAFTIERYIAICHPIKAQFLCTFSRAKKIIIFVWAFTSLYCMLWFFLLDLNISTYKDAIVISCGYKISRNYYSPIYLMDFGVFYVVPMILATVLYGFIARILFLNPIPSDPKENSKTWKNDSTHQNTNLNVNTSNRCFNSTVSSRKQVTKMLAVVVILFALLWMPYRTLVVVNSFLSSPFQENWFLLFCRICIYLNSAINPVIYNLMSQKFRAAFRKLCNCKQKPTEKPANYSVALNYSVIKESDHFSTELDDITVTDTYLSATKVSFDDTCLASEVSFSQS
Chain of M-phase phosphoprotein 8 (Homo sapiens) (Q99549 whole entry, looked up): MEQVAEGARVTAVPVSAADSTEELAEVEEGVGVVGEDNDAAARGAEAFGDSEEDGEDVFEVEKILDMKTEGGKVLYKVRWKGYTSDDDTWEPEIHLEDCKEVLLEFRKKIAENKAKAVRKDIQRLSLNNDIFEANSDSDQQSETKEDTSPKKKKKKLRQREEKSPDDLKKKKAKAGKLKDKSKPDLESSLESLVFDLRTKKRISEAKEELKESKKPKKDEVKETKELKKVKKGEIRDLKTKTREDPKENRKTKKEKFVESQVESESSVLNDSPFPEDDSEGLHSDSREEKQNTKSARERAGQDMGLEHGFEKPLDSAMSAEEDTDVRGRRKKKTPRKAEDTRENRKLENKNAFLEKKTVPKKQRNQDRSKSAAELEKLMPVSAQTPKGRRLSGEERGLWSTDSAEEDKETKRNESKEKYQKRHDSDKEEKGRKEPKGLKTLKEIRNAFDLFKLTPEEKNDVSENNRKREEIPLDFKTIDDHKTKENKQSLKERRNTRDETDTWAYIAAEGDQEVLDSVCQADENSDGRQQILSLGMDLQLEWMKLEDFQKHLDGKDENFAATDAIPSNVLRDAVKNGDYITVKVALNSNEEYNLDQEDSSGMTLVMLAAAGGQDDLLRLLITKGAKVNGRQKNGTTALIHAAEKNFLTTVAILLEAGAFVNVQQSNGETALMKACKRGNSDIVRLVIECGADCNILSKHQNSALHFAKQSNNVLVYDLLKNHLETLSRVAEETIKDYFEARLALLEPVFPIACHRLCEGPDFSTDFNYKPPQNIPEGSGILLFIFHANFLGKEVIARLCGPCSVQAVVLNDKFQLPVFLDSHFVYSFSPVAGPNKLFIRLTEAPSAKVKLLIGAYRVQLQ

`COc1cc2c(cc1C(F)(F)F)N(C(=O)Nc1cc(F)cc(-c3cccnc3)c1)CC2`: the Potency in test [1] is 6.31 µM (active); in test [2] it was 2.24 µM (active); in test [3] it was 1.26 µM (active); in test [5], 1.85 µM (active); in test [6], 2.94 µM (active). Further, the Potency entry in [4], in test [7], in test [12], in test [13], in test [21] and in test [22] was “inactive” throughout. Further, the result in [8], in [10] and in test [11] was inactive. The activation in test [9] is 5.25% (inactive). For the same compound, the remaining parasite growth % (stronger effect = lower value) in test [14] was -1.39%. The activity, percent of control in test [15] was 5.68%. Further, the remaining proliferation (% of control), lower = more inhibition in test [16] is -0.36%. This compound also came in with a parasite growth, % of DMSO control in [17] of 6.27%. The compound also had a parasite growth remaining, % of DMSO control (lower = more inhibition) in test [18] of 15.3%. The parasite growth, % of control (lower = inhibition) in test [19] came out at 34.1%. The same compound displayed a growth, % of control in test [20] of 3.34%.

These data come from PubChem BioAssay (NCATS).
